Shown are actives, neighbours in structure and some others; about 5.7% of the full set was active somewhere.
hgDAF-12 ag: hgDAF-12 agonism, primary luciferase screen | hit rate 1.8% among 370,000 | activation, % at 6.8 µM | AID 687014 | HEK293 GAL4-hgDAF12 UAS-luciferase reporter, agonist luminescence; normalized to butyrate control;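 active means activation above a cutoff set at the mean of all screened compounds plus 3 SD, cut at about 10% in these data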
DAX1 inh-1: inhibitors of human orphan nuclear receptor DAX1 (NR0B1); P51843; HEK293 Gal4-DAX1 luciferase reporter, luminescence; inhibition, % at 6.75 µM; hit rate 0.99% among 340,000; AID 504766;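 active means inhibition above the mean over all tested compounds plus 3 SD, cut at about 4.2% in these data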;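 further: inhibition shows as a rise in luminescence from relieved DAX1 repression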
Target sequence (P51843 207-470 limits assumed): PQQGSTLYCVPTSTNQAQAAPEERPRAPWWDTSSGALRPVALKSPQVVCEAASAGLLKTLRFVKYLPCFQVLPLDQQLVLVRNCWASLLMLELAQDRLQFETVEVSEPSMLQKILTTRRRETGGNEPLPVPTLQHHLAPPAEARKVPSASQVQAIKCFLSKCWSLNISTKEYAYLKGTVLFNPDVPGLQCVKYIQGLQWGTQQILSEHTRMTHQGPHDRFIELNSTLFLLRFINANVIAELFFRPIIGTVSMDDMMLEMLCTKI
ssDAF12 agonist: activators of S. stercoralis DAF-12 nuclear receptor; HEK293 ssDAF-12/GRIP1 lit1-tk-luc reporter, luminescence; % of 3 µM dafachronic acid response; hit rate 1% among 370,000; AID 652126; activation, % at 6.8 µM;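 active means activation above the mean over all tested compounds plus 3 SD, cut at about 0.9% in these data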
DAX1 inh-2: blocks DAX1 repression of SF-1 activated StAR promoter | inhibition, % at 6.8 µM | hit rate 1.1% among 370,000 | AID 652010 | HEK293T StAR-luciferase reporter, SF-1/DAX-1 repression relief;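 active means inhibition above the mean over all tested compounds plus 3 SD, cut at about 3.6% in these data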;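 further: higher inhibition means more luminescence from relief of DAX-1 repression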
hcDAF-12 act: H. contortus DAF-12 activation, primary screen; hit rate 1.4% among 370,000; HEK293 hcDAF-12 lit1-tk-luc reporter, luminescence; 0% DMSO, 100% Δ7-dafachronic acid; activation, % at 6.8 µM;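 active means activation above the mean of all tested compounds plus 3 SD, cut at about 5.5% in these data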
AHR act: human AHR activation; hit rate 2.5% among 320,000; P35869; AHR-responsive luciferase reporter cells, luminescence; activation, % at 5 µM; in the data active means activation above about 47%
DAX1 inh confirm: NR0B1 (human) inhibition, confirmation; inhibition, % at 6.8 µM; shares compounds with DAX1 inh-2; hit rate 87% among 2,400; HEK293T StAR-promoter luciferase reporter, SF-1/DAX-1 repression; AID 652134;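 active means inhibition above the average of every tested compound plus 3 SD, cut at about 3.8% in these data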;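 further: active compounds raise luminescence by relieving repression of the StAR reporter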
Target sequence (P51843 whole entry, looked up): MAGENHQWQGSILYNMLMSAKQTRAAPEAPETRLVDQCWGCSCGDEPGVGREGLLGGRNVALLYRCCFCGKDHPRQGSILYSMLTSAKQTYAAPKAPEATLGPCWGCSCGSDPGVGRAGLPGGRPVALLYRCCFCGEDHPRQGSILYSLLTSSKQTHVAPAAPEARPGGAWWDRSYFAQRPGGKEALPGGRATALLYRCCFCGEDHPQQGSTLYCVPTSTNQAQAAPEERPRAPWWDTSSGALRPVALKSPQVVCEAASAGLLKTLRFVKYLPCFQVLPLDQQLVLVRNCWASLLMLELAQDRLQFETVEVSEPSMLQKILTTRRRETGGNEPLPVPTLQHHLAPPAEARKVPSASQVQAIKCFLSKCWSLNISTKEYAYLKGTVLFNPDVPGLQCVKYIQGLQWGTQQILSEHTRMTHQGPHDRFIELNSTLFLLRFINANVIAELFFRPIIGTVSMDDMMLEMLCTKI
SF1 AF2mut Luc: counter-screen for DAX1 inhibitors: nonselective inhibitors with SF-1 AF2 mutant; shares compounds with DAX1 inh-2; HEK293 StAR-luciferase, luminescence; inhibition, % at 6.8 µM; hit rate 78% among 2,400;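 active means inhibition above the mean of all tested compounds plus 3 SD, cut at about 3% in these data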
LXRb hcDAF ctr: activates human LXR-beta, counter-screen for hcDAF-12 agonists | shares compounds with hcDAF-12 act | 3,400 tested, under 10 active | activation, % at 6.8 µM | HEK293 Gal4-LXR tk-luc reporter, luminescence, 24 h; normalized: DMSO 0%, positive control 100%;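 active means mean percent activation of the reporter above a cutoff set as the average over tested compounds plus their standard deviation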
hcDAF12 ag: hcDAF-12 agonism, confirmation assay; shares compounds with hcDAF-12 act; HEK293 hcDAF-12 lit1-tk-luc reporter, luminescence; % of Δ7-dafachronic acid response; activation, % at 6.8 µM; hit rate 61% among 3,400;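 active means mean activation across triplicate tests above the threshold derived from the earlier primary screen, cut at about 5.5% in these data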
hgDAF12 ag: confirmation of H. glycines DAF-12 agonists. shares compounds with hgDAF-12 ag. HEK293 GAL4-hgDAF12 luciferase reporter, agonist mode; percent of butyrate response. activation, % at 6.8 µM. hit rate 80% among 3,300. AID 743050;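 active means mean activation over triplicate wells above the hit cutoff derived from the earlier primary screen, cut at about 11% in these data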
LXRb DAF12 ctr: activates human LXR-beta, counter-screen for DAF-12 agonists; 3,300 tested, under 10 active; activation, % at 6.8 µM; HEK293 Gal4-LXR luciferase reporter, 24 h; shares compounds with hgDAF-12 ag;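 active means mean activation of the triplicate above a set limit carried over from the primary screen, none filed active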
Hits are given with their value; n = inactive; x = no result given; + = active, no number.

SMILES | hgDAF-12 ag | DAX1 inh-1 | ssDAF12 agonist | DAX1 inh-2 | hcDAF-12 act | AHR act | DAX1 inh confirm | SF1 AF2mut Luc | hgDAF12 ag | LXRb DAF12 ctr | others
CC(=O)c1cccc(Nc2ccc(Br)cc2)c1 | 14 | x | n | 9.7 | n | x | 12 | 6.3 | n | n
Cc1ccc(-c2nc3ccc(C)cn3c2CC2CCCCC2)cc1 | 21 | x | 2.2 | 7.2 | 10 | x | 3.8 | 3.2 | 11 | n | LXRb hcDAF ctr=n;hcDAF12 ag=9.1
O=C(N/N=C/c1c[nH]c2ccccc12)c1cc(-c2ccccc2)n[nH]1 | n | n | n | n | n | n | x | x | x | x
O=C(CCS(=O)(=O)c1ccc2c(c1)NC(=O)CO2)NCCc1ccccc1 | n | n | n | n | n | n | x | x | x | x
COc1ccccc1Cc1c(-c2ccc(C)cc2)nc2ccc(C)cn12 | 14 | x | n | 4.9 | n | x | 7.0 | 5.1 | n | n
Cc1ccc(-n2c([S-])c(C(=O)NC(C)c3ccccc3)[n+]3ccccc23)cc1 (configuration not stated) | n | n | n | n | n | n | x | x | x | x
O=C(NNCc1ccccc1)c1ccccn1 | 19 | n | n | 7.8 | n | x | 9.2 | 4.7 | 14 | n
COc1ccccc1NC(=S)NC(NC(=O)c1ccco1)C(Cl)(Cl)Cl (configuration not stated) | n | n | n | n | n | n | x | x | x | x
O=C1CCCC2=C1C(c1ccncc1)c1c(nc(SCc3ccccc3Cl)[nH]c1=O)N2 (configuration not stated) | n | n | n | n | n | n | x | x | x | x
Cc1cc(C)nc(N/N=C/c2sccc2C)n1 | n | n | n | n | n | n | x | x | x | x
Cc1nc2ccc3nc(NC(=O)C4COc5ccccc5O4)sc3c2s1 (configuration not stated) | n | n | n | n | n | n | x | x | x | x
O=C(N/N=C/c1cccs1)c1ccc2ccccc2c1 | n | n | n | n | n | n | x | x | x | x
Cc1cccc(N/N=C/c2ccc(C)s2)c1 | n | n | n | n | n | n | x | x | x | x
COc1ccc(/C=C/c2cc(O)cc(OC3OC(CO)C(O)C(O)C3O)c2)cc1 (configuration not stated) | 17 | n | n | 8.8 | 6.9 | x | 16 | 8.2 | 11 | n | LXRb hcDAF ctr=n;hcDAF12 ag=7.8
Cc1ccnc(NC(=O)c2ccccc2NC(=O)c2ccccc2)c1 | n | n | n | n | n | n | x | x | x | x
CCOC(=O)CSc1nnc2c3ccccc3n(C)c2n1 | n | n | n | n | n | n | x | x | x | x
O=C(c1cccc([N+](=O)[O-])c1)N1CCCC(C(=O)N2CCCCC2)C1 (configuration not stated) | n | n | n | n | n | n | x | x | x | x
CCc1ccc(NC(=O)c2cnn(-c3ccccc3)c2C)cc1 | 15 | n | 1.1 | 6.1 | n | n | 11 | 6.0 | 19 | n
CC(C)c1ccc(CC(=O)N2CCC2(C)C(=O)NS(=O)(=O)c2ccc(F)cc2F)cc1 (configuration not stated) | n | x | n | n | n | x | x | x | x | x
O=c1cc(-c2ccccc2)oc2cc(O)cc(O)c12 | 15 | n | n | 5.7 | n | n | 9.2 | n | 13 | n
C=CC(=O)N(CCC)C(c1ccccc1)c1ccccc1OC (configuration not stated) | n | n | n | n | n | n | x | x | x | x
CCCCc1nnc(NC(=O)c2ccc3c(=O)n4c(nc3c2)CCC4)s1 | n | n | n | n | n | n | x | x | x | x
COc1ccc(/C=N/n2c(SC)nnc(C(C)(C)C)c2=O)cc1OC | n | n | n | n | n | n | x | x | x | x
O=C(CCCCCCC(=O)Nc1ccccc1)NO | 41 | 13 | 2.0 | 33 | 12 | n | + | n | 41 | n | LXRb hcDAF ctr=n;hcDAF12 ag=7.0
Cc1ccc(NC(=O)Nc2ccc3c(c2)nc(C)n3C)cc1 | 17 | n | n | 6.4 | 8.7 | n | 16 | 7.2 | 17 | n | LXRb hcDAF ctr=n;hcDAF12 ag=n
SMILES | hgDAF-12 ag | DAX1 inh-1 | ssDAF12 agonist | DAX1 inh-2 | hcDAF-12 act | AHR act | DAX1 inh confirm | SF1 AF2mut Luc | hgDAF12 ag | LXRb DAF12 ctr | others
O=C(Nc1ccc2c(c1)CCC2)c1ccccc1Br | 18 | 7.6 | n | 6.8 | 7.2 | n | 14 | 6.6 | 17 | n | LXRb hcDAF ctr=n;hcDAF12 ag=n
COc1ccc(CN2C(=O)c3ccccc3C2c2nnnn2C(C)C)cc1 (configuration not stated) | n | x | n | n | n | x | x | x | x | x
OCCC1CN(C2CCN(c3ccccc3F)CC2)CCN1Cc1ccccc1 (configuration not stated) | n | n | n | n | n | n | x | x | x | x
CCCC(=O)OC/C(O)=C(\C#N)c1nc2ccccc2[nH]1 | n | n | n | n | n | n | x | x | x | x
O=C(Nc1ccccn1)c1ccc2c(=O)n3c(nc2c1)CCCCC3 | 20 | n | n | 6.2 | n | n | 7.7 | 3.8 | 15 | n
Cc1cccc(C(=O)NC2=NCCS2)c1 | 18 | n | 1.2 | 4.6 | n | n | 13 | 8.1 | 14 | n
CC(=O)Nc1ccc(N2CCCCC2)cc1 | n | n | n | n | n | n | x | x | x | x
Cc1csc(NC(=O)COc2ccc3c(c2)CCC3)n1 | 14 | n | n | 4.7 | n | n | 9.6 | 8.5 | 17 | n
CC(=O)c1ccc(NC(=O)c2ccc(C)c(Br)c2)cc1 | 16 | n | n | 4.9 | 5.7 | n | 12 | 9.4 | 18 | n
OC[C@H]1O[C@@H](c2nc(-c3nc(-c4ccc(F)cc4)no3)cs2)[C@H](O)[C@@H]1O | 13 | x | n | 9.8 | n | x | 13 | 7.2 | 16 | n
O=C(Cc1ccccc1)Nc1ccc(N2CCCCC2)cc1 | 25 | n | 1.7 | 5.1 | n | n | 14 | 7.3 | 18 | n
CC(C)(C)c1ccc(-c2nnc(N)s2)cc1 | 17 | n | n | 5.0 | n | 63 | 11 | 7.0 | 12 | n
COc1ccccc1/C=C1/C(=O)N(c2ccccc2)N=C1C | n | n | n | n | n | n | x | x | x | x
